# Test results from PubChem BioAssay (NCI).
# About 79,000 compounds went through this panel and 15% of them were active in at least one assay; those are over-represented in the sample as a whole. A number with no mark means an inactive call. Activity calls are given as the source filed them. No stated cut-off is given here; in the data, active means growth inhibition above about 70%; inactive means the rest.
# What was measured:
# [1] = NCI Yeast Anticancer Drug Screen. Data for the rad50 strain (AID 155);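 further: 0% = growth of vehicle-only cultures of the same strain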; settings: S. cerevisiae rad50 strain growth inhibition; at 50.0 µM; active compounds read high
# Summary of the method: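 Readout: growth inhibition relative to vehicle-treated cultures. Compound exposure was carried out in a genetically defined yeast strain deficient in DNA damage repair.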
# [2] = NCI Yeast Anticancer Drug Screen. Data for the mec2-1 strain (AID 157); settings: S. cerevisiae mec2-1 strain, at 50.0 µM, active compounds read high
# Summary of the method: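 Cells of the genetically defined mec2-1 yeast strain are incubated with test compound. Inhibition of growth is calculated against vehicle-treated controls.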
# [3] = NCI Yeast Anticancer Drug Screen. Data for the sgs1 mgt1 strain (AID 161);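 further: 0% = growth of cultures given vehicle only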; settings: S. cerevisiae sgs1 mgt1 strain, at 50.0 µM, active compounds read high
# Summary of the method: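 Test agents were incubated with a DNA-repair-mutant yeast strain. Growth was then read and compared against vehicle-treated controls.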
# [4] = NCI Yeast Anticancer Drug Screen. Data for the cln2 rad14 strain (AID 165);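 further: 0% = growth equal to vehicle treated cultures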; settings: S. cerevisiae cln2 rad14 strain, at 50.0 µM, active compounds read high
# Summary of the method: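 The screen exposed genetically defined yeast (cln2 rad14) to test compounds and scored growth inhibition relative to vehicle-treated controls.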
# [5] = NCI Yeast Anticancer Drug Screen. Data for the bub3 strain (AID 167); settings: S. cerevisiae bub3 mutant strain, at 50.0 µM, active compounds read high
# Summary of the method: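 Readout: yeast growth inhibition, expressed relative to vehicle-only wells. The test organism is a mutant strain from a panel with lesions in DNA repair or checkpoint genes.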
# [6] = NCI Yeast Anticancer Drug Screen. Data for the mlh1 rad18 strain (AID 175); settings: S. cerevisiae mlh1 rad18 strain growth inhibition; at 50.0 µM; active compounds read high
# Summary of the method: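 Compound-treated yeast growth, normalised to vehicle controls. Strain bears defined DNA repair mutations.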
Compound,growth inhibition [1],growth inhibition [2],growth inhibition [3],growth inhibition [4],growth inhibition [5],growth inhibition [6]
CC(=O)Nc1cc(F)c(N=Nc2ccc([N+](=O)[O-])cc2)c(F)c1,-9.5%,-3.45%,22.1%,-38.2%,-28.1%,-10.3%
CCOC(=O)c1c(NNc2ccccc2)nc2ccccc2c1-c1ccccc1,25.1%,-2.05%,11.1%,22.4%,-10.3%,-1.7%
COc1ccc(C(CN)c2ccc(N)cc2)cc1 (centres undefined),8.8%,10.7%,1.6%,2.9%,-13.4%,-5.05%
C/C(C/C(C)=N/C(N)=S)=N\C(N)=S,-37.5%,-23.1%,-15.8%,-12.4%,0.15%,-13.5%
CC(=O)OCC1OC(n2c(C)c(N=Nc3ccccc3)c(C)c(C#N)c2=S)C(OC(C)=O)C(OC(C)=O)C1OC(C)=O (centres undefined),-17.7%,-17.6%,-1.7%,-1%,-10.3%,14.8%
CCn1ncc2c1nc(-c1ccccc1)c[n+]2[O-],17.1%,4%,-34.5%,-12.4%,-44.9%,-52%
O=C1c2ccccc2-c2ccc(N3C(=O)C=CC3=O)cc21,98.6% (active),98.6% (active),98.8% (active),56.2%,92.4% (active),92.2% (active)
O=C(/C=C/c1ccccc1)NC(=S)Nc1ccccc1F,12.1%,-3.1%,-23.9%,-12.4%,29.7%,20.6%
Cc1cccc(C)c1Nc1nc(C)c(C(=O)CC(=O)C(=O)Nc2c(C(C)C)cccc2C(C)C)s1,18.3%,-6.35%,46.3%,-15.7%,-3.55%,19.6%
O=c1c2cccnc2[nH]c2ccc3scnc3c12,-8.85%,-11.3%,-3.75%,22.2%,-20.1%,40.7%
CSCCC(NC(=O)c1cnc2ccccc2n1)C(=O)O (centres undefined),-4.55%,2.6%,11.2%,5.55%,14.7%,-17.1%
CC(Cc1ccccc1)NC(=O)C1CC2CCCCN2C1C (centres undefined),4.95%,20.4%,57.2%,45.9%,45.5%,48.6%
c1ccc(-c2nc(-c3nn[nH]n3)c3ccccc3n2)cc1,-1.2%,13.7%,2.85%,-19.6%,14.5%,20.8%
CCCCOC(=O)CNC(=O)OC/C=C/C#CC#C/C=C/COC(=O)NCC(=O)OCCCC,-20.2%,-35.8%,-24.4%,-17.9%,0.3%,-19.9%
Cc1c(C)c(Cl)c(C)c(C(Cl)(Cl)Cl)c1C,0.85%,-1.3%,2.05%,12.2%,-0.65%,-6.25%
O=c1[nH]nc(Cc2ccccc2)n1CCCl,16.9%,13.8%,15.6%,-3.7%,8.35%,11.5%
COc1cc(NCc2ccc3c(c2)OCO3)c([N+](=O)[O-])cc1OC,5.15%,11.3%,6.6%,-8.6%,4.3%,-15.7%
O=C1c2ccccc2C(=O)c2c1ccc1c2N=C(c2ccc(F)cc2)CC(c2ccc(Cl)c(Cl)c2)N1 (centres undefined),58%,20.1%,5%,-14.7%,7.65%,43.6%
O=S1(=O)OCCOS(=O)(=O)C1(F)Br,-38.4%,-4.7%,-19.6%,-8%,-20.6%,-29.8%
Nc1cc(Br)cc2c1-c1ccc(Br)cc1C2=O,15.1%,-10.6%,1.35%,-54.9%,5.15%,10%

Compound,growth inhibition [1],growth inhibition [2],growth inhibition [3],growth inhibition [4],growth inhibition [5],growth inhibition [6]
Nc1[nH]c(=S)[nH]c(=O)c1NS(=O)(=O)c1ccccc1,3.65%,-1.6%,12.6%,-4.85%,-10.2%,18.4%
C=C(C)c1ccccc1N,-1.75%,-40.4%,-4.65%,6.95%,-26.4%,14.1%
CCC(O)C1CCCCC1O (centres undefined),-8.95%,8.35%,-3.8%,15.7%,15.2%,2.45%
COC1=CCC=C(C(C)(C)C)C1,-45.8%,-22.6%,-10.5%,-32.1%,-12.2%,21.7%
O=c1c(-c2ccccc2)nc2ccccc2n1CC1CCCN2CCCC[C@H]12 (some centres undefined),3.9%,-10%,18.3%,-38.9%,22.7%,19.4%
CSc1ccc(N=Cc2ccccc2O)cc1,11.2%,-40%,22.2%,15.1%,8.85%,19.4%
COc1ccc(N=Cc2ccc(OC(=O)c3ccccc3)c(OC)c2)cc1,2.15%,0.5%,0.55%,-0.8%,13.3%,-23.5%
C/C(C/C(C)=N/O)=N/O,-8.6%,-5.85%,2.8%,0.45%,-2.55%,17.7%
Oc1cc2c(cc1C(c1ccc(F)cc1)N1CCCC1)OCO2 (centres undefined),33.1%,19.5%,39.9%,-15.6%,37.9%,35.1%
Nc1ccc(Cn2cnc3c(=O)[nH]cnc32)cc1,-11.7%,-6.45%,7.7%,-45.9%,6.85%,-5.4%
Cc1cccc(NC(=O)Oc2ccc(Nc3ccccc3)cc2)c1,6.6%,38.5%,40.2%,12.3%,62%,50.4%
CCCCC(C(N)=O)C(C)(C)C(=O)O (centres undefined),-6%,-0.45%,4.9%,-21.2%,9.85%,-1.75%
Cc1[nH]c2ccccc2c1-c1cc(-c2cc(-c3c(C)[nH]c4ccccc34)nc(N)n2)nc(N)n1,-12.9%,8.95%,-25.8%,3.05%,-11.3%,-1.95%
Cc1cc([N+](=O)[O-])ccc1NC(=O)C(=O)C(C(=O)c1ccccc1-c1ccccc1)C1OC(=O)c2ccccc21 (centres undefined),12%,12.4%,-5.4%,-52%,6.8%,41.5%
CC1=NN(C(=O)CC(=O)NC(=O)CC(=O)Nc2ccccc2F)C(=O)C1N=Nc1ccc([N+](=O)[O-])cc1 (centres undefined),20.5%,22.6%,30%,16.3%,12.1%,8.2%
CCN(CC)S(=O)(=O)c1ccc(N)cc1,26.1%,2.15%,25.4%,-13.9%,-2.2%,8.4%
NC12CC3CC(C1)CC(Cl)(C3)C2,-12.6%,-26.9%,-32.4%,-3.5%,-35.9%,4.1%
Ic1ccc([I+]c2ccc(I)cc2)cc1,94.4% (active),94.2% (active),97% (active),93.5% (active),94.3% (active),90.8% (active)
CC#CCC1CCC(OCC)=CC1=O (centres undefined),10.4%,9.25%,12.2%,-20%,5.9%,17.1%
